Screening results (PubChem BioAssay)
Only some compounds are listed: those with a hit (about 6.5% of all), similar ones and a draw of the others.
HCMV antiviral: qHTS Assay for inhibitors of the human cytomegalovirus (HCMV); activity change, negative = inhibition, % at 57.5 µM; 410,000 compounds, 4.5% hits; HFF cells, HCMV-luciferase reporter, 72 h; active compounds read low; in the data active = activity change below about -60%; inconclusive = no clear call, values can overlap the other calls; inactive = above about -39%
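Screen run at 2 compound doses on HFFs infected with reporter HCMV, MOI 1 PFU/cell. Luciferase activity from cell lysates at 72 h post infection gave inhibition relative to buffer-only and Salinomycin wells.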
Vaccinia mCherry: qHTS for Stage-Specific Inhibitors of Vaccinia Orthopoxvirus: mCherry Reporter Primary qHTS; Vaccinia virus mCherry reporter infection, fluorescence; Potency, µM (series often up to 36.5 µM), for inactives: top-dose activity change, negative = inhibition, actives largely listed as inhibitors; 310,000 compounds, 0.63% hits; AID 720579, 2013; calls by dose curve; tested in A549 cells; note: potency is the fitted concentration of half-maximal effect; nearly all actives have a fitted effect of over 35% in size
Lassa entry inh: qHTS for Inhibitors of binding or entry into cells for Lassa Virus | Lassa virus pseudotype entry inhibition, cell reporter | Potency, µM (highest dose often 37.9 µM), for inactives: top-dose activity change, negative = inhibition, hits mostly inhibitors | 300,000 compounds, 1.2% hits | AID 540256, 2011; calls by dose curve; tested in HEK293 cells; note: potency is the fitted concentration of half-maximal effect; nearly all actives have a fitted effect of over 50% in size
Marburg entry inh: qHTS for inhibitors of binding or entry into cells for Marburg Virus; 300,000 compounds, 1.8% hits; Marburg virus pseudotyped entry inhibition, cell reporter; Potency, µM (highest dose often 37.8 µM), for inactives: at the highest dose activity change, negative = inhibition, hits mostly inhibitors; calls by dose curve; tested in HEK293 cells; note: potency is the fitted concentration of half-maximal effect
FMDV inh: High Throughput Screening for Foot and Mouth Disease Virus Antivirals | FMDV antiviral cell-based qHTS | 410,000 compounds, 1.2% hits | AID 1159524, 2015 | Potency, µM (doses to about 57.9 µM), for the others: at the highest dose activity change, negative = inhibition, hits mostly inhibitors; calls by dose curve; tested in HEK293T cells; note: read-out not given here; potency is the fitted concentration of half-maximal effect; nearly all actives have a fitted effect of over 45% in size
VACV Venus inh: qHTS for Stage-Specific Inhibitors of Vaccinia Orthopoxvirus: Venus Reporter Primary qHTS | Vaccinia virus Venus reporter expression, fluorescence | Potency, µM (doses to about 36.5 µM), for the others: top-dose activity change, negative = inhibition, actives largely listed as inhibitors | 330,000 compounds, 0.46% hits; calls by dose curve; tested in A549 cells; note: potency is the fitted concentration of half-maximal effect; nearly all actives have a fitted effect of over 30% in size
Active calls of the source: *; i = inactive; ? = inconclusive; . = not tested or not shown; [ ] = remark or other dose. % is set by controls: 0 for no effect and ±100 for the full control effect.

SMILES	HCMV antiviral	Vaccinia mCherry	Lassa entry inh	Marburg entry inh	FMDV inh	VACV Venus inh
CN(C)c1ccc(Cn2ccc3ccccc32)cc1	.	37%	.	.	.	6%
CCOc1ccccc1Nc1cc2n(c(=O)n1)CCc1cc(OC)c(OC)cc1-2	80	-27%	?	?	-15%	-21%
COc1ccc(CN2CCCC(CO)(Cc3ccc(F)cc3)C2)cc1C (stereo unspecified)	6	.	.	.	-21%	.
CCOC(=O)[C@]12Cc3c(cc(OC)c(OC)c3OC)[C@H]1N(C1CCCCC1)C(=O)c1ccccc12	-102*	?	.	.	8.9µM*	?
COc1cccc(NC(=O)C(=O)NCC(c2cccnc2)N2CCN(c3ccccc3)CC2)c1 (stereo unspecified)	70	-15%	11µM*	.	-1%	-14%
CCCCNC(=O)c1cnn2c(C)c(Cc3c(C)cc(C)cc3C)c(C)nc12	-21	-15%	?	.	16µM*	?
C=C1C(C)C2C(Cc3ccccc3)NC(=O)C23C(OC(C)=O)C=CC(C)(O)CC(C)CC=CC3C1O (stereo unspecified)	-28	?	2.2µM*	4µM*	-13%	?
CC(=O)Nc1ccc(N(C(=O)c2ccco2)C(C(=O)NC2CCCCC2)c2ccccc2)cc1 (stereo unspecified)	-64*	i	?	?	41%	-14%
O=C1OCc2ccc(NC(=O)c3c(F)cccc3Cl)cc21	-85*	-17%	1%[46.1 µM]	?	29%	-4%
CSc1ccc(Cn2c(C)c(C(=O)NCc3cccc(C)c3)sc2=O)cc1	-67*	-15%	.	.	-19%	-13%
Nc1cc(=O)[nH]c(=O)n1CCCc1ccccc1	-73*	-5%	-6%[46.1 µM]	-2%[46.1 µM]	-1%	-9%
COc1ccc(-c2cn[nH]c2-c2ccc(O)cc2O)cc1	-88*	.	.	.	?	.
CCOC(=O)c1c(SCCN2CCCCC2)n(-c2ccccc2)c(=S)n(-c2ccccc2)c1=O	9	-4%	4%	-82%	20µM*	-1%
COc1ccc(/C(N)=N/OC(=O)C2CCC(=O)N2S(=O)(=O)c2ccc(C)cc2)cc1OC (stereo unspecified)	-87*	i	-2%	8%	-30%	-18%
CCOc1ccc(OCC)c(NC(=O)Cn2ncc3c4ccccc4n(Cc4ccccc4)c3c2=O)c1	-12	-8%	-2%[46.1 µM]	-26%[46.1 µM]	-4%	-5%
COc1ccc(-c2csc(N3CCN(c4cc(C)nc5ccccc45)CC3)n2)cc1OC	-112*	?	?	?	0%	-6%
Cc1nc(-c2ccc(NC(=O)c3ccco3)cc2)cs1	-84*	.	.	.	11µM*	.
COCc1cc(N2CCN(C(=O)OC(C)(C)C)C[C@@H]2C)ccc1N1CC[C@@H](O)C1	19	.	.	.	.	.
Clc1ccc(-c2csc3ncnc(Cl)c23)cc1	9	i	3%	-2%	?	-12%
CCOc1ccc(NC(=O)c2ccncc2)cc1	13	-12%	30%	-13%	15%	-9%
CCCCOC(=O)c1ccc(NC(=O)CSc2nc3c(c(=O)[nH]2)CCC3)cc1	-9	-3%	-14%[46.1 µM]	17%[46.1 µM]	-12%	6%
COc1ccc([C@]23Cc4cc(C#N)ccc4[C@H](O2)C2=C(CC4(CCCCC4)OC2=O)O3)cc1	.	.	.	1%[14.2 µM]	.	.
CCOc1cccc(/C=N/N2CCN(c3ccc(Cl)cc3)CC2)c1O	-94*	.	.	.	?	.
COC(=O)c1ccc2nc(-c3cccc(Br)c3)c(Cc3cccc(Cl)c3)n2c1	22	.	.	.	.	.
Cc1nn(-c2cccc([N+](=O)[O-])c2)c(N)c1-c1ccccc1	-61*	i	-2%[46.1 µM]	?	20%	2%
SMILES	HCMV antiviral	Vaccinia mCherry	Lassa entry inh	Marburg entry inh	FMDV inh	VACV Venus inh
CC(=O)C1=C(O)C(=O)N(c2ccc(F)cc2)C1c1ccc(C)cc1 (stereo unspecified)	-69*	-4%	0%[46.1 µM]	6%[46.1 µM]	6%	1%
CC(=O)Nc1ccc(NC(=O)c2ccccc2CCc2ccccc2)cc1	?	i	10µM*	?	-20%	4%
CC(=O)c1cccc(Nc2nc(-c3cccc([N+](=O)[O-])c3)cs2)c1	26	?	?	?	-16%	-22%
Cc1cc(NS(=O)(=O)c2ccc(N)cc2)nc(C)n1	2	.	.	.	.	.
CCOc1ccc(OCC)c(NC(=O)c2nnn(Cc3cc(Br)ccc3OC)c2N)c1	3	-21%	-10%[46.1 µM]	?	-23%	-19%
C=CCn1cc(/C=N/Nc2nc3ccccc3[nH]2)c2ccccc21	58	-26%	4.5µM*	?	-71%	?
COCC(=O)Nc1cc(C(=O)N[C@H]2CCCCNC2=O)c2c(c1)nc(-c1ccncc1)n2C	.	-4%	.	.	2%	0%
CCN(CC)S(=O)(=O)c1ccc(N/N=C/c2cccnc2)nc1	-23	.	.	.	5%	.
Cc1cccc(C)c1NC(=O)CSc1nc(-c2cccs2)cc(C(F)(F)F)n1	?	2%	2%[46.1 µM]	10%[46.1 µM]	-9%	11%
c1ccc(C(c2nnnn2C2CCCC2)N2CCN(c3ccccc3)CC2)cc1 (stereo unspecified)	-25	-13%	18µM*	?	-4%	-12%
COc1ccc(NC(=O)Cn2c(=O)n(Cc3ccccc3)c(=O)c3oc4ccccc4c32)cc1Cl	45	-4%	?	.	4%	-17%
Cc1ccc2[nH]c(C)c(/C=N/Nc3nc4ccccc4s3)c2c1	56	.	3%	?	-21%	.
O=C(NCc1ccccc1)c1ccc(-c2ccccc2C(F)(F)F)o1	34	i	2.3µM*	?	52%	-4%
COc1cc(SC#N)ccc1N=Cc1c(C)[nH]n(-c2ccc(C)c(C)c2)c1=O	-65*	i	11µM*	?	13µM*	-14%
CCOC(=O)c1cnc2c(C)cc(C)cc2c1NCCN1CCOCC1	2	2%	-14%[46.1 µM]	.	-13%	1%
COc1ccc2c3c1OC1C(=O)CC[C@@]4(O)[C@@H](C2)N(C)CC[C@]314 (stereo partly specified)	-80*	-24%	.	.	?	-11%
Cc1oc(-c2ccc(C(=O)NCc3ccc(F)cc3)cc2)nc1CS(=O)c1ccccc1 (stereo unspecified)	-26	-21%	-1%[46.1 µM]	.	?	-21%
